Laboratory results published in the supplement of paper PMC11219838.
Unmarked numbers belong to inactive results.

tested on: Caenorhabditis elegans L1 (N2); assay: survival and reproduction score of C. elegans L1 (0: 0-10 living worms, 1: 11-20, 2: 21-50, 3: >50, 4: overgrown) (score 0-4); higher = more worms, less nematicidal, active = 1 or less; extreme values may be limits of the assay; conditions: 60 µM; 6 days; temperature: 20 °C
How it was run: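 Synchronized C. elegans N2 L1s (about 20 per well) were grown in 96-well plates in liquid NGM with E. coli HB101 and compound at 60 µM final (0.6% v/v DMSO), shaken sealed at 200 rpm and 20 °C for 6 days. The ordinal score for survival and reproduction counted living worms per well under a dissection microscope. The scale ran 0 (0–10 worms) to 4 (overgrown, starved), averaged over two biological replicates.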

Row | Compound | survival and reproduction score
1 | Cc1ccc(NC(=O)CSc2nnc(-c3ccc(C(C)(C)C)cc3)o2)c(C)c1 | 2
2 | Clc1ccc(-c2nc(-c3ccncc3)no2)cc1Cl | 4
3 | Cc1ccc(OCc2nc(-c3ccccn3)no2)cc1C | 4
4 | Cc1cc(C)c(C)c(OCc2nc(-c3cccnc3)no2)c1 | 4
5 | COc1ccc(-c2nnc(SCC(=O)Nc3ccc(Cl)c(Br)c3)o2)cc1 | 4
6 | COc1cccc(OCc2nc(-c3cccc(C)c3)no2)c1 | 4
7 | c1ccc(-c2nnc(SCc3nc4ccccc4[nH]3)o2)cc1 | 4
8 | c1ccc2cc(-c3nc(-c4ccncc4)no3)ccc2c1 | 0 (active)
9 | COc1ccc(Cl)cc1-c1noc(-c2cccc(C)c2)n1 | 4
10 | COc1ccc(-c2noc(-c3cccc(Cl)c3)n2)cc1 | 4
11 | Cc1cc(OCc2nc(-c3ccccc3)no2)ccc1Br | 4
12 | CCc1ccc(OCc2nc(-c3ccc(C)cc3)no2)cc1 | 2
13 | CCOc1nc(-c2ccc(C)cc2)ccc1-c1noc(-c2ccc(F)cc2)n1 | 2
14 | c1ccc(COc2cccc(-c3nc(-c4cccnc4)no3)c2)cc1 | 2.5
15 | Clc1cc(Br)ccc1OCc1nc(-c2ccccn2)no1 | 4
16 | Cc1ccc(-c2nnc(SCc3ccccc3F)o2)cc1 | 4
17 | Cc1cc(OC(C)c2nc(-c3cccnc3)no2)ccc1Cl (stereo not drawn) | 4
18 | COc1ccc(C)cc1NC(=O)CSc1nnc(-c2ccc(Br)cc2)o1 | 4
19 | COc1ccc(NC(=O)CSc2nnc(-c3ccc(Br)cc3)o2)cc1 | 4

Row | Compound | survival and reproduction score
20 | COc1ccccc1OCc1nc(-c2ccc(Br)cc2)no1 | 4
21 | COc1cccc(-c2nc(-c3ccc(C)cc3)no2)c1 | 0 (active)
22 | COc1ccccc1NC(=O)CSc1nnc(-c2ccccc2)o1 | 3.5
23 | Cc1cccc(-c2nnc(SCC(=O)Nc3ccc(Br)c(C)c3C)o2)c1 | 4
24 | CCC(=O)Nc1ccccc1-c1nc(-c2ccncc2)no1 | 1 (active)
25 | COc1ccc(-c2nnc(SCC(=O)Nc3ccccc3F)o2)cc1 | 4
26 | COc1nc(-c2ccccc2)ccc1-c1noc(C(C)C)n1 | 4
27 | CCn1c(SCc2nc(-c3cccs3)no2)nnc1-c1ccco1 | 2
28 | CCOc1nc(-c2ccccc2)ccc1-c1noc(-c2cccc(OC)c2)n1 | 4
29 | Cc1ccc(-c2noc(COc3ccc(Cl)c(C)c3)n2)cc1 | 4
30 | Cc1cc(OCc2nc(-c3ccncc3)no2)cc(C)c1Cl | 4
31 | CC(=O)Nc1ccc(-c2nnc(SCc3ccccc3)o2)cc1 | 4
32 | CCCC(=O)Nc1ccccc1-c1nc(-c2cccnc2)no1 | 4
33 | Cc1ccc(OCc2nc(-c3ccncc3)no2)c(Br)c1 | 3.5
34 | Cc1cccc(OCc2nc(-c3ccccc3)no2)c1 | 1.5
35 | COc1ccc(-c2nnc(SCC(=O)N3CC(C)CC(C)C3)o2)cc1 (stereo not drawn) | 4
36 | Cc1ccccc1-c1nnc(SCC(=O)Nc2cc(C(F)(F)F)ccc2N2CCOCC2)o1 | 4
37 | Fc1ccc(-c2nc(-c3ccc(Br)cc3)no2)cc1 | 3
38 | Cc1nc(CSc2nnc(-c3ccccc3)o2)cs1 | 4
